Laboratory results reported in PubChem BioAssay (NCATS).
Inconclusive results are not listed. Unmarked numbers belong to inactive results. Calls follow the shape of the dose curve; as a rule, active = well fitted inhibition curve with a large enough effect; inconclusive = small, poorly fitted or top-dose-only effect; inactive = flat fitted curve, though single readings scatter.

system: KB-3-1; test: Cytotoxic Profiling of Annotated Libraries Using Quantitative High-Throughput Screening (AID 1296008); conditions: Five cell lines viability, CellTiter-Glo ATP luminescence, 48-72 h; max response: active compounds read low; also: nearly all actives have a fitted effect of over 60% in size
Outline: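 Cells exposed to compounds for 48 or 72 hr at 37 degrees Celsius. Viability read as ATP-coupled luminescence with CellTiter-Glo after 10 min at room temperature.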
% is scaled to controls: 0 for no effect and ±100 for the full control effect.

Compound	max response [%]
CC1=CCC2CC1C2(C)C (configuration not stated)	16.6
CC[C@@H]1/C=C(\C)C[C@H](C)C[C@H](OC)[C@H]2O[C@@](O)(C(=O)C(=O)N3CCCC[C@H]3C(=O)O[C@H](/C(C)=C/[C@@H]3CC[C@@H](Cl)[C@H](OC)C3)[C@H](C)[C@@H](O)CC1=O)[C@H](C)C[C@@H]2OC	-9.83
CC(=O)OCC(=O)[C@@]1(O)CC[C@H]2[C@@H]3CCC4=CC(=O)CC[C@]4(C)C3=CC[C@@]21C	-7.13
Cc1c(Cl)cccc1Nc1ncccc1C(=O)O	2.98
O=C(c1cc2ccccc2o1)N1CCN(Cc2ccccc2)CC1	-3.18
NCCO/C=C/[C@H](N)C(=O)O	0.921
CC(CCc1ccc(O)cc1)NCC(O)c1ccc(O)cc1 (configuration not stated)	9.04
CCCCC[C@H](O)/C=C/[C@H]1[C@H](O)CC(=O)[C@@H]1CCCCCCC(=O)O	3.75
O=C1CCC(=O)N1CO	-1.35
C=C1CC[C@H](O)C/C1=C\C=C1/CCC[C@]2(C)[C@@H]([C@H](C)CCCC(C)C)CC[C@@H]12	-5.93
CC(O)[C@@H]1NC(=O)[C@H](Cc2ccccc2)NC(=O)[C@H](C(C)O)NC(=O)[C@H](CCCCN)NC(=O)[C@H](Cc2c[nH]c3ccccc23)NC(=O)[C@H](Cc2ccccc2)NC(=O)[C@H](Cc2ccccc2)NC(=O)[C@H](CC(N)=O)NC(=O)[C@H](CCCCN)NC(=O)[C@@H](NC(=O)CNC(=O)[C@H](C)N)CSSC[C@@H](C(=O)O)NC(=O)[C@H](CO)NC1=O (some centres not stated)	-3.89
O=C1c2ccccc2C(=O)C1c1ccc(Cl)cc1	-7.12
O=C(CO)[C@@H](O)[C@H](O)[C@@H](O)C(=O)O	-10
COc1ccc([C@@H]2CC(=O)c3c(O)cc(O[C@@H]4O[C@H](CO[C@@H]5O[C@@H](C)[C@H](O)[C@@H](O)[C@H]5O)[C@@H](O)[C@H](O)[C@H]4O)cc3O2)cc1O	-3.21
CO/N=C(\C(=O)N[C@@H]1C(=O)N2C(C(=O)O)=C(CSC(=O)c3ccco3)CS[C@H]12)c1csc(N)n1	1.31
NC(=S)NS(=O)(=O)c1ccc(N)cc1	5.24
O=C(CCCN1CCN2CCCC2C1)c1ccc(F)cc1 (configuration not stated)	3.11
CC(C)(Oc1ccc(C2CCCc3ccccc32)cc1)C(=O)O (configuration not stated)	-10.9
CC/C=C\C/C=C\C/C=C\C/C=C\C/C=C\C/C=C\CCC(=O)O	0.95

Compound	max response [%]
O=C(OCc1ccccc1)c1cccnc1	-9.74
O=c1n(CC2CO2)c(=O)n(CC2CO2)c(=O)n1CC1CO1 (configuration not stated)	23
CCCCCCCCCCCCCCCCCC[N+](C)(C)CCC[Si](OC)(OC)OC	8.62
O=C(OC1C[C@@H]2CC3C[C@H](C1)N2CC3=O)c1c[nH]c2ccccc12 (some centres not stated)	-14.8
COc1cc(S(C)=O)ccc1-c1nc2ncccc2[nH]1 (configuration not stated)	26.5
CN1C(C(=O)Nc2ccccn2)C(=O)c2sc(Cl)cc2S1(=O)=O (configuration not stated)	5.88
CC(CN1c2ccccc2Sc2cccnc21)N(C)C (configuration not stated)	-2.53
COc1cc(C)c(/C=C/C(C)=C/C=C/C(C)=C/C(=O)O)c(C)c1C	-4.57
C=C1[C@@H]2CC[C@@H](C2)C1(C)C	-10.2
O=C(O)CC/C=C\CC[C@@H]1[C@@H](N2CCCCC2)[C@@H](O)C[C@@H]1OCc1ccc(-c2ccccc2)cc1	-15.9
COc1cc(NCCCC(C)N)c2ncccc2c1 (configuration not stated)	-4.33
C=C[C@]1(C)C[C@@H](OC(=O)CSCCN(CC)CC)[C@]2(C)[C@H](C)CC[C@]3(CCC(=O)[C@H]32)[C@@H](C)[C@@H]1O	-8.95
Cc1ncc(C[n+]2csc(CCOP(=O)(O)OP(=O)(O)O)c2C)c(N)n1	-1.51
Cn1c(O)c(N=NC(N)=S)c2ccccc21	8.19
CO/N=C(\C(=O)N[C@@H]1C(=O)N2C(C(=O)O)=C(CSc3nnnn3C)CS[C@H]12)c1csc(N)n1	-10.7
CO[C@H]1C=CO[C@@]2(C)Oc3c(C)c(O)c4c(O)c(cc(O)c4c3C2=O)NC(=O)/C(C)=C\C=C/[C@H](C)[C@H](O)[C@@H](C)[C@@H](O)[C@@H](C)[C@H](OC(C)=O)[C@@H]1C	-3.21
CCCC(=O)Nc1c(I)cc(I)c(CC(CC)C(=O)O)c1I (configuration not stated)	-4.08
NC(N)=NCC1COC2(CCCCC2)O1 (configuration not stated)	1.43
